The panel holds about 79,000 compounds, 15% with a hit somewhere; the sample as a whole holds those more often. Active and inactive are the calls of the source. Cut-off read from the data, not from the text of the source: active = growth inhibition above about 70%; inactive = the rest.
Assays:
[1] = NCI Yeast Anticancer Drug Screen. Data for the wt1 strain (AID 149);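 note: 0% = growth of vehicle-treated wt1 cultures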; conditions: S. cerevisiae wt1 strain (SPY 50644) growth inhibition, active compounds read high
Method in brief: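 Yeast wt1 strain exposed to compounds; growth inhibition measured relative to vehicle-treated controls.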

[2] = NCI Yeast Anticancer Drug Screen. Data for the rad50EPP+ strain (AID 151);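 note: 0% = growth of vehicle-treated control cultures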; conditions: S. cerevisiae rad50 mutant strain, active compounds read high
Method in brief: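 Growth inhibition read against vehicle controls in rad50EPP+ yeast, a strain altered in DNA damage repair, after compound exposure.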

[3] = NCI Yeast Anticancer Drug Screen. Data for the mgt1 strain (AID 153); conditions: S. cerevisiae mgt1 mutant growth inhibition, active compounds read high
Method in brief: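 mgt1 yeast grown with test compound; read-out is growth inhibition versus vehicle-treated cultures.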

[4] = NCI Yeast Anticancer Drug Screen. Data for the rad50 strain (AID 155);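 note: 0% = growth of vehicle-only cultures of the same strain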; conditions: S. cerevisiae rad50 strain growth inhibition, active compounds read high
Method in brief: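 Yeast carrying a defined DNA repair defect were exposed to test compounds, and growth was compared with vehicle-treated controls to give percent inhibition.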

[5] = NCI Yeast Anticancer Drug Screen. Data for the mec2-1 strain (AID 157); conditions: S. cerevisiae mec2-1 strain, active compounds read high
Method in brief: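 Yeast mec2-1 mutant treated with compound. Readout: growth inhibition vs vehicle controls.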

[6] = NCI Yeast Anticancer Drug Screen. Data for the rad14 strain (AID 159);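 note: 0% = growth of vehicle-treated control cultures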; conditions: S. cerevisiae rad14 strain growth inhibition, active compounds read high
Method in brief: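 Yeast cells carrying a defined DNA-repair defect were exposed to compounds, and growth inhibition was calculated relative to vehicle-treated control cultures.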

[7] = NCI Yeast Anticancer Drug Screen. Data for the sgs1 mgt1 strain (AID 161);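 note: 0% = growth of cultures given vehicle only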; conditions: S. cerevisiae sgs1 mgt1 strain, active compounds read high
Method in brief: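 Mutant yeast exposed to compound; growth scored against vehicle-only wells.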

[8] = NCI Yeast Anticancer Drug Screen. Data for the CLN2oe strain (AID 163);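 note: 0% = growth of vehicle-only control cultures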; conditions: S. cerevisiae CLN2oe strain, active compounds read high
Method in brief: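 Read-out: yeast growth inhibition, expressed relative to vehicle-only controls. The strain bears an engineered cell-cycle alteration.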

[9] = NCI Yeast Anticancer Drug Screen. Data for the cln2 rad14 strain (AID 165);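 note: 0% = growth equal to vehicle treated cultures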; conditions: S. cerevisiae cln2 rad14 strain, active compounds read high
Method in brief: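 cln2 rad14 yeast strain; compound exposure; growth inhibition read vs vehicle controls.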

[10] = NCI Yeast Anticancer Drug Screen. Data for the bub3 strain (AID 167); conditions: S. cerevisiae bub3 mutant strain, active compounds read high
Method in brief: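 Compounds were applied to a genetically altered yeast strain carrying a cell-cycle control defect. Growth inhibition was scored against vehicle-treated controls.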

[11] = NCI Yeast Anticancer Drug Screen. Data for the wt2 strain (AID 169);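 note: 0% = growth of vehicle-treated yeast cultures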; conditions: S. cerevisiae wt2 strain growth inhibition, active compounds read high
Method in brief: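 Read-out: growth inhibition versus vehicle-treated control cultures after compound exposure of the yeast strain.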

[12] = NCI Yeast Anticancer Drug Screen. Data for the mlh1 strain (AID 171);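 note: 0% = growth of vehicle-treated control cultures of the same strain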; conditions: S. cerevisiae mlh1 strain growth inhibition, active compounds read high
Method in brief: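 Read-out: growth inhibition versus vehicle controls. Strain: engineered yeast with a defined DNA repair or cell cycle defect, compound-treated.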

[13] = NCI Yeast Anticancer Drug Screen. Data for the sgs1 strain (AID 173);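 note: 0% = growth of vehicle-only control cultures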; conditions: S. cerevisiae sgs1 mutant, active compounds read high
Method in brief: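 Read-out: yeast growth inhibition relative to vehicle controls, following compound exposure of a strain with a defined DNA repair/cell cycle alteration.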

[14] = NCI Yeast Anticancer Drug Screen. Data for the mlh1 rad18 strain (AID 175); conditions: S. cerevisiae mlh1 rad18 strain growth inhibition, active compounds read high
Method in brief: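 Yeast w/ defined DNA-repair lesions; compound exposure; growth vs vehicle controls → % inhibition.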

[15] = NCI Yeast Anticancer Drug Screen. Data for the rad18 strain (AID 177); conditions: S. cerevisiae rad18 mutant growth inhibition, active compounds read high
Method in brief: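 Readout: growth inhibition vs vehicle controls. Cells: genetically altered yeast strain, DNA repair defect.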

[16] = at 5.0 µM (retest, dose inferred, filed as 0.5)
[17] = at 50.0 µM (retest, dose inferred, filed as 5.0)

Measured: growth inhibition

Cc1ccc(Cl)c2c(=O)c3ccccc3[nH]c12
active: [4]; [17] 71% | [4]; at 50.0 µM 84.1% | [14]; at 50.0 µM 71%
inactive: [1]; at 1.2 µM -1% | [1]; at 3.7 µM -3% | [1]; at 11.0 µM -2% | [1]; at 33.0 µM 0% | [1]; at 100.0 µM 5% | [2]; at 1.2 µM 4% | [2]; at 3.7 µM 2% | [2]; at 11.0 µM 12% | [2]; at 33.0 µM 24% | [2]; at 100.0 µM 58% | [3]; at 1.2 µM -2% | [3]; at 3.7 µM -1% | [3]; at 11.0 µM 0% | [3]; at 33.0 µM 0% | [3]; at 100.0 µM 7% | [4]; at 1.2 µM -9% | [4]; at 3.7 µM -44% | [4]; [16] 5% | [4]; at 11.0 µM 14% | [4]; at 33.0 µM 3% | [4]; at 100.0 µM 51% | [5]; at 1.2 µM -1% | [5]; at 3.7 µM -3% | [5]; [16] 4% | [5]; at 11.0 µM -2% | [5]; at 33.0 µM 1% | [5]; [17] 32% | [5]; at 50.0 µM 40% | [5]; at 100.0 µM 11% | [6]; at 1.2 µM 0% | [6]; at 3.7 µM 3% | [6]; at 11.0 µM 4% | [6]; at 33.0 µM 5% | [6]; at 100.0 µM 19% | [7]; [16] 0% | [7]; [17] 34% | [7]; at 50.0 µM 41.3% | [8]; at 1.2 µM -4% | [8]; at 3.7 µM -5% | [8]; at 11.0 µM -4% | [8]; at 33.0 µM -2% | [8]; at 100.0 µM -12% | [9]; [16] -8% | [9]; [17] 9% | [9]; at 50.0 µM 11.2% | [10]; at 1.2 µM -3% | [10]; at 3.7 µM -2% | [10]; [16] -5% | [10]; at 11.0 µM -7% | [10]; at 33.0 µM -1% | [10]; [17] 14% | [10]; at 50.0 µM 27.6% | [10]; at 100.0 µM 4% | [11]; at 1.2 µM 0% | [11]; at 3.7 µM 8% | [11]; at 11.0 µM 1% | [11]; at 33.0 µM 4% | [11]; at 100.0 µM 10% | [12]; at 1.2 µM 0% | [12]; at 3.7 µM -1% | [12]; at 11.0 µM 0% | [12]; at 33.0 µM 0% | [12]; at 100.0 µM 12% | [13]; at 1.2 µM -2% | [13]; at 3.7 µM 2% | [13]; at 11.0 µM -1% | [13]; at 33.0 µM 4% | [13]; at 100.0 µM 23% | [14]; [16] 2% | [14]; [17] 59% | [15]; at 1.2 µM 1% | [15]; at 3.7 µM 2% | [15]; at 11.0 µM 2% | [15]; at 33.0 µM 7% | [15]; at 100.0 µM 54%
